The full data set covers some 8,800 targets. This sample favours those with a hit. About 0.5% of all pairs of compound and target were hits. A number with no mark means an inactive call.
Compound: c1ccc([C@@H]2C[C@H]2NC2CCNCC2)cc1
Experiment: log2 fold change, soluble protein after heating vs DMSO (PISA); higher = thermal stabilisation; K562 lysate, 10 uM; active = over 0.2 and 3.5 SD of the protein, either way, in both replicates (recomputed)
Summary of the method: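 Dounce homogenisation of K562 pellets in PBS pH 7.4 with 1 mM MgCl2 produced a crude extract, used at 1 mg/mL protein. Exposure to 10 μM compound lasted 30 min, and aliquots were then heated for 3 min across 48°C-58°C, pooled and brought to 0.5% NP-40 at 4°C. The supernatant after 21,000xg for 90 min was quantified by TMTpro 16plex LC-MS/MS with channel sums equalised. Duplicate values are given as log-two fold change in thermal stability relative to solvent controls.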

Chain of UniProt Q12815 (Q12815 whole entry, looked up): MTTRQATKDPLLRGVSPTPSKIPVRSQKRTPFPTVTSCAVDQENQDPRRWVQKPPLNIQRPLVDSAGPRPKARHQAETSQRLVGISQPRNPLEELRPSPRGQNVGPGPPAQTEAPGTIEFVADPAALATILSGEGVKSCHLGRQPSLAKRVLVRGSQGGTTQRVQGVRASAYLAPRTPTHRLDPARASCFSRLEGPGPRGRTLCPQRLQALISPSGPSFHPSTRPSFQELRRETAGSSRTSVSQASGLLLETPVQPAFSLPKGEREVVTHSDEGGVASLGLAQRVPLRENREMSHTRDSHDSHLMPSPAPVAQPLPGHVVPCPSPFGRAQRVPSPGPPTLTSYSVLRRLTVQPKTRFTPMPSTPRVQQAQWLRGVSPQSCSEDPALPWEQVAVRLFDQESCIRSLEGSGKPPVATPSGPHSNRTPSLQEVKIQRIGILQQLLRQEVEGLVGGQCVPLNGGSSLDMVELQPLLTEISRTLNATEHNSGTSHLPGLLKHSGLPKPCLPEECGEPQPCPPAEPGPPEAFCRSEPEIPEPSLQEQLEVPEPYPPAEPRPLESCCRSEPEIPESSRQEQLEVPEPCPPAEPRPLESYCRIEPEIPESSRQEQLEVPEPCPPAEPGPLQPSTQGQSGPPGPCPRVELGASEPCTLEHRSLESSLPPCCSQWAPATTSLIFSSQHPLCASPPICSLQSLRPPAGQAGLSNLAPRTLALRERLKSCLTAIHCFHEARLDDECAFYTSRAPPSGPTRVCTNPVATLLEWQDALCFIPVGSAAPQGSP
Chain of UniProt Q9BZV1 (Q9BZV1 whole entry, looked up): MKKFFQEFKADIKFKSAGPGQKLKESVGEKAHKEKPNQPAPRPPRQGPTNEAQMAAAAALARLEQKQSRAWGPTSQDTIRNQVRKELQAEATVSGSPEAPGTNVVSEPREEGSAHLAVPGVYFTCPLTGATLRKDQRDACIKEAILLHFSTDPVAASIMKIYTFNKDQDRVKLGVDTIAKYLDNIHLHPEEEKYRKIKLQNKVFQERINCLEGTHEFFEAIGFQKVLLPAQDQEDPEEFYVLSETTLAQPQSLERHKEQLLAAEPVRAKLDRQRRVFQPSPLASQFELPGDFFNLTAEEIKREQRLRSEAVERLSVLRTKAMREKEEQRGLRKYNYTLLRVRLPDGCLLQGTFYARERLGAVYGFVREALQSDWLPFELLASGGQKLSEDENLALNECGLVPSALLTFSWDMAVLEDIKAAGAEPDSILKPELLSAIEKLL
Chain of UniProt P62256 (P62256 whole entry, looked up): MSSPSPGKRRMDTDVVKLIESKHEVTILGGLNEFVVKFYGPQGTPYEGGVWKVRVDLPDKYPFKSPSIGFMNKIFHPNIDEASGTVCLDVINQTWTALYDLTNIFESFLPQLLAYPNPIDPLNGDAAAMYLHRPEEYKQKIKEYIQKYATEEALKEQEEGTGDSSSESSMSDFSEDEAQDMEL
Chain of UniProt Q96LJ8 (Q96LJ8 whole entry, looked up): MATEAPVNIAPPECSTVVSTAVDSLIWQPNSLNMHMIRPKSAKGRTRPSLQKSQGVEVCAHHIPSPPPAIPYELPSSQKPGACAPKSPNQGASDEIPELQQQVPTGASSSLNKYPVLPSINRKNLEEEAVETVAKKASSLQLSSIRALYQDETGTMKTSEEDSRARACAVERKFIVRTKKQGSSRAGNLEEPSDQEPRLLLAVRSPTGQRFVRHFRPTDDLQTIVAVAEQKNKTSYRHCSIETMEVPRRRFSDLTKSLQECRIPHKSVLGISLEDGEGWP
Chain of UniProt Q5U3C3 (Q5U3C3 whole entry, looked up): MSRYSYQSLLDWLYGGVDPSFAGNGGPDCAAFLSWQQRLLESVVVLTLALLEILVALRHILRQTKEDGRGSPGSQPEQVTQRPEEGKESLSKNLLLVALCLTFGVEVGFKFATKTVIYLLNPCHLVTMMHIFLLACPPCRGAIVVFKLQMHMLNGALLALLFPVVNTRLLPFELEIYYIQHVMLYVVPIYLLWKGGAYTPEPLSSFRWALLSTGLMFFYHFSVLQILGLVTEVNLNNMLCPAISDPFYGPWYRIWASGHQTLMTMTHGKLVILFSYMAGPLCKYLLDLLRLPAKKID
Chain of UniProt Q9NNW7 (Q9NNW7 whole entry, looked up): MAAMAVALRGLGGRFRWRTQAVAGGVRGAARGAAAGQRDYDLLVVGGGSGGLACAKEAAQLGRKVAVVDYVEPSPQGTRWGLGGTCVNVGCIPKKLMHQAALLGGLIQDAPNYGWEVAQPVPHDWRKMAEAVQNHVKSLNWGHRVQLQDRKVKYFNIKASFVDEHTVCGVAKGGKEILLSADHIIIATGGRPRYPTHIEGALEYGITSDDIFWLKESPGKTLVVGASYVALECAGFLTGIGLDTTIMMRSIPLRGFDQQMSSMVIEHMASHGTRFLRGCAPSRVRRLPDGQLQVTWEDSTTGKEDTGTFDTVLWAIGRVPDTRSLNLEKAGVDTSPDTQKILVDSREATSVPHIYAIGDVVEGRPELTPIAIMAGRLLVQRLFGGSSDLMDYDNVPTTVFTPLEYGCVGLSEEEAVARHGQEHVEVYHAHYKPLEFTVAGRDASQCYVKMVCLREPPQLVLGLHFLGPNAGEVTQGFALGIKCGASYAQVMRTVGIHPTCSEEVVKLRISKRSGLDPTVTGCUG
Chain of UniProt P22314 (P22314 whole entry, looked up): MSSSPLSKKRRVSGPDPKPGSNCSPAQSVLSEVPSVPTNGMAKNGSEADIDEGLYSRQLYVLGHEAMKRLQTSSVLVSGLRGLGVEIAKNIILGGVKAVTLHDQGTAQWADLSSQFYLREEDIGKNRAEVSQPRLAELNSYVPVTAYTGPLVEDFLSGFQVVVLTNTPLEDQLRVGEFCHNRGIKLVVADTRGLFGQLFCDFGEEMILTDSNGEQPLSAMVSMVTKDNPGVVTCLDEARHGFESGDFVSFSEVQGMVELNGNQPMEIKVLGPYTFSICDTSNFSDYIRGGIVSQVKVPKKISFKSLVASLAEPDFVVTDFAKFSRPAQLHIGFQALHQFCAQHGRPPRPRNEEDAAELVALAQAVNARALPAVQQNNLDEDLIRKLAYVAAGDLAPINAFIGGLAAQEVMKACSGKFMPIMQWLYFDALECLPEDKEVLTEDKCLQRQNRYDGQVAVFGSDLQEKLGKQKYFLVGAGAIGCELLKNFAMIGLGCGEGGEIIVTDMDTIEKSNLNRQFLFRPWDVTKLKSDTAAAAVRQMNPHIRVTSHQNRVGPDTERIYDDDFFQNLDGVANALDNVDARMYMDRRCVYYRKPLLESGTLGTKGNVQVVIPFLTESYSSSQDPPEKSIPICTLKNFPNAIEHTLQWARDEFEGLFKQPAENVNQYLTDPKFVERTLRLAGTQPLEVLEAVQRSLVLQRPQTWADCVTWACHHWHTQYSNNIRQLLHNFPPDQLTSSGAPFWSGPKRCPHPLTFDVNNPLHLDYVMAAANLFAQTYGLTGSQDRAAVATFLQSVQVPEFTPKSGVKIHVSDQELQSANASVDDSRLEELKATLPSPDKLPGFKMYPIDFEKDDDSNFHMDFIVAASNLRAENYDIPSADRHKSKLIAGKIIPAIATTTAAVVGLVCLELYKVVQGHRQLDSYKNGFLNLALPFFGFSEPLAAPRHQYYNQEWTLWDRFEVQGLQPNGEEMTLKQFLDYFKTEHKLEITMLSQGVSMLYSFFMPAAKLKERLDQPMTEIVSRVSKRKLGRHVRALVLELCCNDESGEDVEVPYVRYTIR
Chain of UniProt Q969Z0 (Q969Z0 whole entry, looked up): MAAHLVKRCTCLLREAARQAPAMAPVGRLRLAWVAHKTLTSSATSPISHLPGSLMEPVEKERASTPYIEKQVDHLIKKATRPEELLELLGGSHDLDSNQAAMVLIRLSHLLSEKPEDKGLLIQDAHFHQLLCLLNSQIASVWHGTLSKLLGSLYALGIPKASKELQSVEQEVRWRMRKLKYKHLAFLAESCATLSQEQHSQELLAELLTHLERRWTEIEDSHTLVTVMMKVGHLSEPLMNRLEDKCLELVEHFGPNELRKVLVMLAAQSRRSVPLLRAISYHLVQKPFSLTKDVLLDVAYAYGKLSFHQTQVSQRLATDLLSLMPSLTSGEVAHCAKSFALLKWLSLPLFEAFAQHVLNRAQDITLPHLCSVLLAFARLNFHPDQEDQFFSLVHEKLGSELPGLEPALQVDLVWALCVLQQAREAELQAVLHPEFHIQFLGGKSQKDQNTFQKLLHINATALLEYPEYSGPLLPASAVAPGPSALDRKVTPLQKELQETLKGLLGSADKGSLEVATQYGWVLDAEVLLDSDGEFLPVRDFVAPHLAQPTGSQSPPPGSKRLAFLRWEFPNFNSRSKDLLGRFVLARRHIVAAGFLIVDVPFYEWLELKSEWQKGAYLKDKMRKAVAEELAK
Chain of UniProt P67936 (P67936 whole entry, looked up): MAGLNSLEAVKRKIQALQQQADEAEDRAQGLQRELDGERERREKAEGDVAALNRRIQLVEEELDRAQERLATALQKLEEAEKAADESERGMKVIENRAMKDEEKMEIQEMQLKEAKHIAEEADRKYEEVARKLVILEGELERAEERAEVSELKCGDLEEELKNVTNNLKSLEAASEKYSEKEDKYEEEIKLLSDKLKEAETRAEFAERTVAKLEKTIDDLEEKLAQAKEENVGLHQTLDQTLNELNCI

| Target | log2 fold change |
| --- | --- |
| TMEM164 (UniProt Q5U3C3) | -0.543 |
| TPM4 isoform 2 (UniProt P67936) | 0.1 |
| TROAP (UniProt Q12815) | 0.096 |
| UBE2H (UniProt P62256) | 0.095 |
| UBA1 (UniProt P22314) | 0.04 |
| UBXN10 (UniProt Q96LJ8) | 0.022 |
| TXNRD2 (UniProt Q9NNW7) | 0.006 |
| UBXN6 (UniProt Q9BZV1) | 0.031 |
| TBRG4 (UniProt Q969Z0) | 0.094 |
| TGFBRAP1 (UniProt Q8WUH2) | -0.014 |
| TLE3 isoform 4 (UniProt Q04726) | 0.007 |
| TUT4 (UniProt Q5TAX3) | -0.021 |

Reference: the supplement of paper PMC10849652
